# From PubChem BioAssay (Tox21)
# Active and inactive are the calls of the source. Entries that show only a call come without a potency. Unless noted, the call rests on the fitted dose curve. Positions of bridges follow the written chain, without caps; N, C: chain ends. Non-standard residues stand in square brackets, D forms with d. Residues, ends and D or L forms follow the SMILES beside them. ξ: configuration not given here. *: point of attachment. d(aThr) = C[C@@H](O)[C@@H](N)C(=O)O; ξThr(3R) = C[C@@H](O)C(N)C(=O)O; X3 = CC[C@@H](C)CCCCC(=O)*; dDab = NCC[C@@H](N)C(=O)O
# Assays:
# [1] = tested on: thyroid hormone receptor (rat, GH3 cells); experiment: qHTS assay to identify small molecule agonists of the thyroid receptor (TR) signaling pathway (AID 743066); further: potency means the concentration at half of the fitted maximal effect
# [2] = molecular target: Estrogen receptor (Homo sapiens) (UniProt P03372); experiment: qHTS assay to identify small molecule antagonists of the estrogen receptor alpha (ER-alpha) signaling pathway (AID 743069; active means well fitted curve in the direction sought with a large enough effect in the signal ratio in the repeat runs, not every such curve was filed as active; inconclusive means weak or mixed curves, or effect the other way; inactive means no such curve, though single readings can be large or run the other way; the % refers to the signal ratio)
# Outline: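 Compound effects are measured against 17beta-estradiol stimulation in HEK293 cells with a UAS-controlled beta-lactamase reporter for ER-alpha. Exposure lasts 18 hr at 37C; LiveBLAzer B/G FRET substrate follows for 2 hr at room temperature.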
# [3] = qHTS assay to identify small molecule antagonists of the estrogen receptor alpha (ER-alpha) signaling pathway - cell viability counter screen (AID 743074);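 further: HEK293 cells carrying ER-alpha-UAS-bla reporter stimulated with 17beta-estradiol; nearly all actives have a fitted effect of over 45% in size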
# [4] = molecular target: Estrogen receptor (Homo sapiens) (UniProt P03372); experiment: qHTS assay to identify small molecule agonists of the estrogen receptor alpha (ER-alpha) signaling pathway (AID 743075); further: potency means the concentration at half of the fitted maximal effect
# [5] = molecular target: Estrogen receptor (Homo sapiens) (UniProt P03372); experiment: qHTS assay to identify small molecule agonists of the estrogen receptor alpha (ER-alpha) signaling pathway using the BG1 cell line (AID 743079; active means well fitted curve in the direction sought with a large enough effect in the repeat runs; inconclusive means weak or mixed curves; inactive means no such curve, though single readings can be large; an effect the other way counts as inactive or inconclusive; further: nearly all actives have a fitted effect of over 20% in size; further: potency means the concentration at half of the fitted maximal effect); details: BG1Luc4E2 cells, ERE-luciferase agonist, 22 h; activation: at 70.3 µM (top of the series)
# [6] = qHTS assay to identify small molecule antagonists of the estrogen receptor alpha (ER-alpha) signaling pathway using the BG1 cell line (AID 743080);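 further: BG1 cells stimulated with 17beta-estradiol alongside compound; nearly all actives have a fitted effect of over 25% in size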; further: potency means the concentration at half of the fitted maximal effect
# Outline: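 Quantitative HTS on the Tox21 10K library: BG1 cells with endogenous ER-alpha and ERE-luciferase reporter, 17beta-estradiol stimulation, 21.5 h compound exposure, luminescence endpoint with parallel fluorescence cytotoxicity counter-read.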
# [7] = qHTS assay to identify small molecule antagonists of the estrogen receptor alpha (ER-alpha) signaling pathway using the BG1 cell line - cell viability counter screen (AID 743081; active means well fitted curve in the direction sought with a large enough effect in the repeat runs; inconclusive means weak or mixed curves; inactive means no such curve, though single readings can be large; an effect the other way counts as inactive or inconclusive;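 further: compound given together with 17beta-estradiol as the ER stimulus; nearly all actives have a fitted effect of over 45% in size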; further: potency means the concentration at half of the fitted maximal effect)
# Aromatase (Homo sapiens) = Aromatase (Homo sapiens) (UniProt P11511); experiment: qHTS assay to identify aromatase inhibitors (AID 743083; active means well fitted curve in the direction sought with a large enough effect in the repeat runs; inconclusive means weak or mixed curves; inactive means no such curve, though single readings can be large; an effect the other way counts as inactive or inconclusive; further: nearly all actives have a fitted effect of over 55% in size; further: potency means the concentration at half of the fitted maximal effect)
# [8] = qHTS assay to identify small molecule antagonists of the thyroid receptor (TR) signaling pathway (AID 743065; active means well fitted curve in the direction sought with a large enough effect in the repeat runs; inconclusive means weak or mixed curves; inactive means no such curve, though single readings can be large; an effect the other way counts as inactive or inconclusive; further: potency means the concentration at half of the fitted maximal effect; nearly all actives have a fitted effect of over 55% in size)
# Outline: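 Antagonism measured as loss of luciferase signal in GH3 cells stably carrying a TRE-luciferase reporter, co-treated with compound and T3 (1 nM final) for 23.5 h at 37 C. Viability was read in the same well by CellTiter-Fluor.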
# Sequence of Aromatase (Homo sapiens) (P11511 whole entry, looked up): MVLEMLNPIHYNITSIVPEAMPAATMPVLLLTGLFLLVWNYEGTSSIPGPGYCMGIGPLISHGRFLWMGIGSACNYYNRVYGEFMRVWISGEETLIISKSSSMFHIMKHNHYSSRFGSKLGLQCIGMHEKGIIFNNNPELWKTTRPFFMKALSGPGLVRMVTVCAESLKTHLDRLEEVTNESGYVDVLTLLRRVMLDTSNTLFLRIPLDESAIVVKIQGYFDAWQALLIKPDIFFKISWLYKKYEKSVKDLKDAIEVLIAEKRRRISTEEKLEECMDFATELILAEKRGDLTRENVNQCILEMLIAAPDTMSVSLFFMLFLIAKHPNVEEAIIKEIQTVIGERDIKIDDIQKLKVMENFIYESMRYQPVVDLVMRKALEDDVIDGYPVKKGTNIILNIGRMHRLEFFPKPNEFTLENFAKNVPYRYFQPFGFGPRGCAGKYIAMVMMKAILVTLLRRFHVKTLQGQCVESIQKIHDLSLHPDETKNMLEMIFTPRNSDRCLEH
# Sequence of Estrogen receptor (Homo sapiens) (P03372 whole entry, looked up): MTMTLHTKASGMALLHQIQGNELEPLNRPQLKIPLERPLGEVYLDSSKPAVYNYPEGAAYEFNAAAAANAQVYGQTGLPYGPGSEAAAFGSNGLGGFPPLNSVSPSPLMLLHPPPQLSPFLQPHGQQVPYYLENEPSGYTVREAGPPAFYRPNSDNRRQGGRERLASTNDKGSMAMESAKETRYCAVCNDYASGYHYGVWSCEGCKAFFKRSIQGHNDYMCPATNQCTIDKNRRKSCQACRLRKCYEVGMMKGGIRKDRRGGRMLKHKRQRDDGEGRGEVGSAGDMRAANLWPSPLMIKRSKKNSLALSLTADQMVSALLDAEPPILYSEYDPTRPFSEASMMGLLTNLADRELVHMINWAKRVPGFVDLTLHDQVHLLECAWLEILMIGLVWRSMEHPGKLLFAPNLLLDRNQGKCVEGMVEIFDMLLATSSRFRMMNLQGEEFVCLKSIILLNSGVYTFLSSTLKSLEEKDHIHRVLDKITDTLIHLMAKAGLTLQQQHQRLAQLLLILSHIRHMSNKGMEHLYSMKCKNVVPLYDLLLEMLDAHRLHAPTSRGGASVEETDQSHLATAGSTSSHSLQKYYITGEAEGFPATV
Structure (SMILES),Potency [1],Potency [2],Potency [3],Potency [4],Potency [5],Potency [6],Potency [7],Potency (Aromatase (Homo sapiens)),Potency [8]
COc1ccc(C[C@H](C)NC[C@@H](O)c2ccc(O)c(NC=O)c2)cc1,inactive,inactive,inactive,inactive,inactive,inactive,–,–,–
N=C(N)c1ccc(OCCCOc2ccc(C(=N)N)cc2Br)c(Br)c1,inactive,–,–,–,–,–,–,–,–
CCCCC/C=C\C/C=C\C/C=C\CCCCC(=O)O,inactive,–,inactive,–,–,–,inactive,inactive,–
CNC(C)CCC=C(C)C (centres undefined),inactive,–,–,–,–,–,inactive,inactive,–
CC(=C\c1ccccc1)/C=C1/SC(=S)N(CC(=O)O)C1=O,inactive,inactive,inactive,inactive,inactive,inactive,29.8 µM (active),inactive,–
Oc1cc(O)cc(O)c1,inactive,–,inactive,–,–,–,inactive,inactive,–
CO[C@H]1C[C@@H]2CC[C@@H](C)[C@@](O)(O2)C(=O)C(=O)N2CCCC[C@H]2C(=O)O[C@H]([C@H](C)C[C@@H]2CC[C@@H](OC(=O)C(C)(CO)CO)[C@H](OC)C2)CC(=O)[C@H](C)/C=C(\C)[C@@H](O)[C@@H](OC)C(=O)[C@H](C)C[C@H](C)/C=C/C=C/C=C/1C,–,inactive,inactive,inactive,23.7 µM (active),inactive,inactive,inactive,–
CN1C(=O)CN2CCc3ccccc3C2c2cc(Cl)ccc21 (centres undefined),–,inactive,inactive,inactive,inactive,21.1 µM (active),inactive,inactive,–
NC(=O)C[C@@H](N)C(=O)O,inactive,–,inactive,–,–,–,–,inactive,–
COc1ccc(CCNC[C@H](O)c2ccc(O)cc2)cc1OC,–,inactive,inactive,inactive,inactive,inactive,inactive,inactive,–
CCCCC/C=C\CCC(=O)N[C@H]1[C@H](Oc2c3cc4cc2Oc2ccc(cc2Cl)[C@@H](O[C@@H]2O[C@H](CO)[C@@H](O)[C@H](O)[C@H]2NC(C)=O)[C@@H]2NC(=O)[C@H](NC(=O)[C@@H]4NC(=O)[C@H]4NC(=O)[C@@H](Cc5ccc(c(Cl)c5)O3)NC(=O)[C@H](N)c3ccc(O)c(c3)Oc3cc(O)cc4c3)c3ccc(O)c(c3)-c3c(O[C@H]4O[C@H](CO)[C@@H](O)[C@H](O)[C@@H]4O)cc(O)cc3[C@@H](C(=O)O)NC2=O)O[C@H](CO)[C@@H](O)[C@@H]1O,inactive,inactive,inactive,inactive,inactive,inactive,–,inactive,–
CC[C@@H](C)CCCCC(=O)N[C@H](CCN)C(=O)N[C@@H](C(=O)N[C@H](CCN)C(=O)N[C@@H]1CCNC(=O)C([C@@H](C)O)NC(=O)[C@@H](CCN)NC(=O)[C@@H](CCN)NC(=O)[C@@H](CC(C)C)NC(=O)[C@@H](Cc2ccccc2)NC(=O)[C@@H](CCN)NC1=O)[C@@H](C)O (stereo partly drawn) (X3-[dDab][d(aThr)][dDab][dDab][dDab][dF][dL][dDab][dDab][ξThr(3R)]; lactam 4-C),inactive,–,inactive,–,–,–,inactive,inactive,–
CCCCCCCCCCCC(=O)N(CCO)CCO,inactive,–,inactive,inactive,inactive,inactive,inactive,inactive,–
CCCCCCCCCCCCCC[n+]1ccc(C)cc1,–,–,–,inactive,–,–,–,8.41 µM (active),4.73 µM (active)
CN1CCc2c(c3ccccc3n2Cc2ccccc2)C1,inactive,–,–,–,–,–,inactive,inactive,–
CN1CCC(OC(=O)C(Oc2ccc(Cl)cc2)Oc2ccc(Cl)cc2)CC1,inactive,inactive,inactive,inactive,inactive,inactive,inactive,inactive,–
NC[C@@H]1O[C@H](O[C@H]2[C@@H](O)[C@H](O[C@@H]3[C@@H](O)[C@H](N)C[C@H](N)[C@H]3O[C@H]3O[C@H](CN)[C@@H](O)[C@H](O)[C@H]3N)O[C@@H]2CO)[C@H](N)[C@@H](O)[C@@H]1O,–,inactive,inactive,inactive,inactive,inactive,inactive,inactive,–
Nc1c(Br)cc(Br)cc1CNC1CCC(O)CC1 (centres undefined),–,inactive,inactive,inactive,inactive,inactive,inactive,inactive,–

Structure (SMILES),Potency [1],Potency [2],Potency [3],Potency [4],Potency [5],Potency [6],Potency [7],Potency (Aromatase (Homo sapiens)),Potency [8]
CCCCCCCCCCCCCCCC(=O)O[C@@H]1CC(C)=C(/C=C/C(C)=C/C=C/C(C)=C/C=C/C=C(C)/C=C/C=C(C)/C=C/C2=C(C)C[C@@H](OC(=O)CCCCCCCCCCCCCCC)CC2(C)C)C(C)(C)C1,inactive,–,inactive,inactive,inactive,inactive,inactive,inactive,–
C#C[C@]1(O)CC[C@H]2[C@@H]3CCC4=CCCC[C@@H]4[C@H]3C(=C)C[C@@]21CC,–,inactive,inactive,2.39 µM [inconclusive] (active),1.88 µM (active),inactive,inactive,inactive,–
O=C(CCCN1CCC(C(=O)c2ccc(F)cc2)CC1)c1ccc(F)cc1,inactive,inactive,inactive,inactive,inactive,inactive,inactive,inactive,–
CC1CC(OC(=O)C(O)c2ccccc2)CC(C)(C)C1 (centres undefined),inactive,–,inactive,inactive,inactive,inactive,inactive,inactive,–
CCCC(=O)Nc1c(I)cc(I)c(CC(CC)C(=O)O)c1I (centres undefined),inactive,inactive,inactive,inactive,inactive,inactive,–,inactive,–
O=C(COc1ccc(Cl)cc1)OCCNC12CC3CC(CC(C3)C1)C2,–,inactive,inactive,inactive,inactive,inactive,inactive,inactive,–
COc1ccc(CCNCC(O)COc2cccc(C)c2)cc1OC (centres undefined),inactive,inactive,inactive,inactive,inactive,inactive,inactive,inactive,–
CC1(C)S[C@@H]2[C@H](NC(=O)C(C(=O)O)c3ccsc3)C(=O)N2[C@H]1C(=O)O (some centres undefined),–,inactive,inactive,inactive,inactive,inactive,inactive,inactive,–
CC(CN1c2ccccc2Sc2cccnc21)N(C)C (centres undefined),inactive,inactive,inactive,–,inactive,inactive,inactive,inactive,–
Cc1cc(-n2c(=O)[nH]c(=O)n(C)c2=O)ccc1Oc1ccc(S(=O)(=O)C(F)(F)F)cc1,9.44 µM (active),–,–,inactive,–,–,inactive,inactive,–
C=Cc1c(C)c2cc3nc(cc4[nH]c(cc5nc(cc1[nH]2)C(C)=C5CCC(=O)OC)c(CCC(=O)O)c4C)[C@@]1(C)C3=CC=C(C(=O)OC)[C@H]1C(=O)OC,inactive,–,inactive,inactive,inactive,inactive,–,inactive,–
COC(F)(F)C(Cl)Cl,–,inactive,inactive,inactive,inactive,inactive,inactive,inactive,–
CO[C@@H]1[C@@H](O[C@@H]2O[C@H](C)[C@@H](O[C@H]3C[C@@](C)(O)[C@@H](O)[C@H](C)O3)[C@H](N(C)C)[C@H]2O)[C@@H](CC=O)C[C@@H](C)[C@@H](O[C@@H]2CC[C@H](N(C)C)[C@@H](C)O2)/C=C/C=C/C[C@@H](C)OC(=O)C[C@H]1O,–,inactive,inactive,inactive,inactive,inactive,inactive,inactive,–
COC(=O)CCC(=O)CN,–,inactive,inactive,inactive,inactive,inactive,inactive,inactive,–
COc1cc2[nH]c(C)c(CCN3CCN(c4ccccc4)CC3)c2cc1OC,inactive,inactive,inactive,inactive,inactive,inactive,inactive,inactive,–
CN1CC(O)c2cc(N=NC(N)=O)c(O)cc21 (centres undefined),–,inactive,inactive,inactive,inactive,inactive,inactive,inactive,–
CC[C@@H]1/C=C(\C)C[C@H](C)C[C@H](OC)[C@H]2O[C@@](O)(C(=O)C(=O)N3CCCC[C@H]3C(=O)O[C@H](/C(C)=C/[C@@H]3CC[C@@H](Cl)[C@H](OC)C3)[C@H](C)[C@@H](O)CC1=O)[C@H](C)C[C@@H]2OC,inactive,–,inactive,–,–,–,inactive,inactive,–
O=C(Nc1ccc(/C=C/c2ccc(NC(=O)c3cc(S(=O)(=O)O)c4cccnc4c3O)cc2S(=O)(=O)O)c(S(=O)(=O)O)c1)c1cc(S(=O)(=O)O)c2cccnc2c1O,inactive,inactive,inactive,inactive,inactive,inactive,inactive,inactive,–
